Common to all, as to test: DAPPL (digital affinity profiling via proximity ligation, sequencing); 10 mM Tris-HCl pH 7.5, 50 mM NaCl, 1 mM DTT, 4% glycerol, room temperature, 30 min; GST-TFs on glutathione beads, 16-mer random dsDNA library, 0.1% formaldehyde crosslink after washing; high values mean tight binding
For experiment [1], the target named is T1, FLI1 (Homo sapiens, UniProt Q01543 1-452).
T1 sequence: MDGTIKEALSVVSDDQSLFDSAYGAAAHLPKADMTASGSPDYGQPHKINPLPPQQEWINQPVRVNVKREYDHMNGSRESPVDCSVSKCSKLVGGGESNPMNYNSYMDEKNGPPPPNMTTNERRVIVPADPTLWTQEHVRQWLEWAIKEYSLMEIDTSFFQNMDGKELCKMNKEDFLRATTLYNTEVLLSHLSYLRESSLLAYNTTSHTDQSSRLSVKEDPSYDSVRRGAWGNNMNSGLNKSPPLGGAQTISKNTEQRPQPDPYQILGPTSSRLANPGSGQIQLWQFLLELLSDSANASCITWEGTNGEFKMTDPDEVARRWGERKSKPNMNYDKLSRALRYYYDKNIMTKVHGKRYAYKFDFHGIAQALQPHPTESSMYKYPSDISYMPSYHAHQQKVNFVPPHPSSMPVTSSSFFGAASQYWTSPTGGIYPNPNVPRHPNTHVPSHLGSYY
The following applies: protein: recombinant; tags: N-terminal GST; dsDNA, one strand shown. In short, it runs like this: (§1)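 Human transcription factors were made in yeast as GST fusions, captured on glutathione beads and barcoded with DNA. With a tag-only sample included, the pool was incubated with 200 nmole of a random double-stranded 16-mer DNA library in Tris/NaCl/DTT/glycerol buffer at room temperature for 30 min, then crosslinked with 0.1% formaldehyde after washing, ligated by proximity, amplified and sequenced. For binding signal, each hexamer's read frequency for a factor is divided by its frequency for the tag-only sample.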

In experiment [2] the target is T2, ELK1 (Homo sapiens, UniProt P19419 1-428).
T2 sequence: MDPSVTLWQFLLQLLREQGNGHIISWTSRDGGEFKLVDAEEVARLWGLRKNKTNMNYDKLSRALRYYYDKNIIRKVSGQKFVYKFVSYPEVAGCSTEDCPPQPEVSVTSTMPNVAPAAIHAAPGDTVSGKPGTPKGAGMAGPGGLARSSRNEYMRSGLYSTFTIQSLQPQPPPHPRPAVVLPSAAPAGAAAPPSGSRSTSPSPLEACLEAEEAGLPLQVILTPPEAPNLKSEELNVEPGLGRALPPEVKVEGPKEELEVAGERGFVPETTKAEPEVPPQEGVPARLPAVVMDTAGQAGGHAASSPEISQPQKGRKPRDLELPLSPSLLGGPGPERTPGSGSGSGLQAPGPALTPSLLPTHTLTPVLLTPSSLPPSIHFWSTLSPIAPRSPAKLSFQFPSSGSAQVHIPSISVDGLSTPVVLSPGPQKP
The following applies: protein: recombinant; tags: N-terminal GST; dsDNA, one strand shown. In a few lines:
as §1

The target of experiment [3] is T3, GABPA (Homo sapiens, UniProt Q06546 1-454).
T3 sequence: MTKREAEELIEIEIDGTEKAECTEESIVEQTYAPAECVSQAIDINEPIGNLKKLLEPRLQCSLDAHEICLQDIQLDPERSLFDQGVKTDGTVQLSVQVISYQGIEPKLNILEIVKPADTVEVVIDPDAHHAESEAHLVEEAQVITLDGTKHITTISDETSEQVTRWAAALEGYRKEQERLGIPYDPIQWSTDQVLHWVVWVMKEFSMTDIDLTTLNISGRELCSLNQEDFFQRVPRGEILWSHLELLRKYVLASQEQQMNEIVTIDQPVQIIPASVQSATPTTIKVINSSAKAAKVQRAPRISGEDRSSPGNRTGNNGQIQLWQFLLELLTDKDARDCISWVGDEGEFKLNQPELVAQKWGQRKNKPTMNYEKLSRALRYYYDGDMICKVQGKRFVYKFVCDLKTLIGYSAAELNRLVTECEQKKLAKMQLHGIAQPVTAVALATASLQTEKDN
Particulars: protein: recombinant; tags: N-terminal GST; dsDNA, one strand shown. In a few lines:
as §1

Experiment [4] has as its target T4, ERG (Homo sapiens, UniProt P11308 1-479).
T4 sequence: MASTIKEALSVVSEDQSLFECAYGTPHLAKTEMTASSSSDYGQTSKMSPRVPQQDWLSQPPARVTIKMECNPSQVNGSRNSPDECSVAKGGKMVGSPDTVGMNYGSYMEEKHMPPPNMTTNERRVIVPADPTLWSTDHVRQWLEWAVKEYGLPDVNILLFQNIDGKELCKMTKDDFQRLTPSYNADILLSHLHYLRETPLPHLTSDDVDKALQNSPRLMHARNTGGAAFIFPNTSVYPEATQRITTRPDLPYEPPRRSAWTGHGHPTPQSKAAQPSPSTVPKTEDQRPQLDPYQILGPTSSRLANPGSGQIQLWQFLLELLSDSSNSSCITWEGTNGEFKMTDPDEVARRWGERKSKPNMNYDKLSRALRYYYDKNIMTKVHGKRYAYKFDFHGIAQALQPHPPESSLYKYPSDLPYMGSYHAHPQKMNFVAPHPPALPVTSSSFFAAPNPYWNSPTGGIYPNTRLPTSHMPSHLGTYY
The following applies: protein: recombinant; tags: N-terminal GST; dsDNA, one strand shown. In short, it runs like this:
as §1

Experiment [5] deals with ELF1 (Homo sapiens, UniProt P32519 1-619). Particulars: protein: recombinant; tags: N-terminal GST; dsDNA, one strand shown. In short, it runs like this: as §1
Chain of ELF1 (P32519 whole entry): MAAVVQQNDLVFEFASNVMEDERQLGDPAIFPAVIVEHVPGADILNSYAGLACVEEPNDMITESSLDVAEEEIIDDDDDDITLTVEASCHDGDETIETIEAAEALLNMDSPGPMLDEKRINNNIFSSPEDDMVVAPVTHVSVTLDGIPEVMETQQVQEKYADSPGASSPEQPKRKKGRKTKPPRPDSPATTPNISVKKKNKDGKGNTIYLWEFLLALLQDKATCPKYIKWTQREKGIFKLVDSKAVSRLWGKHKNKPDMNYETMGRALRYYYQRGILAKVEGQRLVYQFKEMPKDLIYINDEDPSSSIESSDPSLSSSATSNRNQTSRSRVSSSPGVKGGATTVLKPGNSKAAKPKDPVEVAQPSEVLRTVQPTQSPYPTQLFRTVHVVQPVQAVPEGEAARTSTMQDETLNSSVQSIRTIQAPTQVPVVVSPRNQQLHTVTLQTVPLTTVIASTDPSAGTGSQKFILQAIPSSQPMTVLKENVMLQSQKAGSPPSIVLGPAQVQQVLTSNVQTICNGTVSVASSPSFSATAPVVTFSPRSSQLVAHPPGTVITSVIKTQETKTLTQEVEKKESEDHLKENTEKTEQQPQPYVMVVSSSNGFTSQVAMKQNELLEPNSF
Experiment [6] deals with T5, EHF (Homo sapiens, UniProt Q9NZC4 1-300).
T5 sequence: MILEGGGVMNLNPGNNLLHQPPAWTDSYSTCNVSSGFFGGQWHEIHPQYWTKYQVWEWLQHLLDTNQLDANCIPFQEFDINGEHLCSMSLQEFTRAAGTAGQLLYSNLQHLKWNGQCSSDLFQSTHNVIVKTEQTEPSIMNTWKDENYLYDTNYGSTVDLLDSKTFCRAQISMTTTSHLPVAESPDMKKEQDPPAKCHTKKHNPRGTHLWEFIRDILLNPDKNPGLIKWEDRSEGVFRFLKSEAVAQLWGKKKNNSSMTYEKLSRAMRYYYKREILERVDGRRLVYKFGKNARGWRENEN
The following applies: protein: recombinant; tags: N-terminal GST; dsDNA, one strand shown. In a few lines:
as §1

For experiment [7], the target named is SPI1 (Homo sapiens, UniProt P17947 1-270). The following applies: protein: recombinant; tags: N-terminal GST; dsDNA, one strand shown. In a few lines: as §1
Experiment [8] concerns the target SPIB (Homo sapiens, UniProt Q01892 1-262). Particulars: protein: recombinant; tags: N-terminal GST; dsDNA, one strand shown. In a few lines: as §1
The target in experiment [9] is T6, ELK3 (Homo sapiens, UniProt P41970 1-407).
T6 sequence: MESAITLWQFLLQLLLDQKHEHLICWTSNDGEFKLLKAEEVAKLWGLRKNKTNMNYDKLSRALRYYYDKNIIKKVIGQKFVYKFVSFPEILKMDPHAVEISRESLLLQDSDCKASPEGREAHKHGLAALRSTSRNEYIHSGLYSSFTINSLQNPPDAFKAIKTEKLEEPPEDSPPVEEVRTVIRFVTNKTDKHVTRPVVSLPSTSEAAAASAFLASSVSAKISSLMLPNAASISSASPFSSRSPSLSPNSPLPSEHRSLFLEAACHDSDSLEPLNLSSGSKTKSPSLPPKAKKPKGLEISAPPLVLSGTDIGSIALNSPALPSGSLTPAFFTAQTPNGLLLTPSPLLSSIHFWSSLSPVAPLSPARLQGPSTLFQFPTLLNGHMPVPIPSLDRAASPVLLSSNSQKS
The following applies: protein: recombinant; tags: N-terminal GST; dsDNA, one strand shown. In a few lines:
as §1

Experiment [10] deals with T7, FEV (Homo sapiens, UniProt Q99581 1-238).
T7 sequence: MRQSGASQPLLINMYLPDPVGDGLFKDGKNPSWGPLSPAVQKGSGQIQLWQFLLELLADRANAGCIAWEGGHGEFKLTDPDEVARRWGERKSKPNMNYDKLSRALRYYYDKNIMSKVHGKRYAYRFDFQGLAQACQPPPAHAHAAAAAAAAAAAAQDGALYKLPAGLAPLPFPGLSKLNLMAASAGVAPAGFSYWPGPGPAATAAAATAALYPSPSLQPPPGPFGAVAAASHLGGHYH
Particulars: protein: recombinant; tags: N-terminal GST; dsDNA, one strand shown. In a few lines: as §1

The target of experiment [11] is ETV5 (Homo sapiens, UniProt P41161 1-510). Particulars: protein: recombinant; tags: N-terminal GST; dsDNA, one strand shown. In short, it runs like this: as §1
Chain of ETV5 (P41161 whole entry): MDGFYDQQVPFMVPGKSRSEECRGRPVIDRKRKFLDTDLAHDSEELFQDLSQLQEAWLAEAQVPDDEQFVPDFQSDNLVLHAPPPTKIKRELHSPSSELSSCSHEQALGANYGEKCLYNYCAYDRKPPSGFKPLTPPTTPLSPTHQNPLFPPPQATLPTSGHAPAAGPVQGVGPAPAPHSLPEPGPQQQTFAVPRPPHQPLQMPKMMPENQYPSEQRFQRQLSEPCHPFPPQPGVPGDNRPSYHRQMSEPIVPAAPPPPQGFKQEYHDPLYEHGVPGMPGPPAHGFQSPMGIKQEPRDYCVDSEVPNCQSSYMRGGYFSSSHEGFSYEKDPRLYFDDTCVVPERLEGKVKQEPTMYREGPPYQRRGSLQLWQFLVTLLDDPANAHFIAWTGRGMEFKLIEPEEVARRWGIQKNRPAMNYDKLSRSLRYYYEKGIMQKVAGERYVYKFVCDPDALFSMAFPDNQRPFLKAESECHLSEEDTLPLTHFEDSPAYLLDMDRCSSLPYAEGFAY
Experiment [12] deals with HSF1 (Homo sapiens, UniProt Q00613 1-529). The following applies: protein: recombinant; tags: N-terminal GST; chain copies: 3; dsDNA, one strand shown. In short, it runs like this:
as §1

For experiment [13], the target named is T8, SPIC (Homo sapiens, UniProt Q8N5J4 1-248).
T8 sequence: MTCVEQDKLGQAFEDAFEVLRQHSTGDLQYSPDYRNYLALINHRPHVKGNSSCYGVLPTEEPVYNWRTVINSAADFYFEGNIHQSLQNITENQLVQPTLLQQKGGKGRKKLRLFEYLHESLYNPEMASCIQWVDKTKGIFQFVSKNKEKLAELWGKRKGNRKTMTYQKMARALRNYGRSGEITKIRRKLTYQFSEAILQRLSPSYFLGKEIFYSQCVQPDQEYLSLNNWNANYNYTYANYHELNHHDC
The following applies: protein: recombinant; tags: N-terminal GST; dsDNA, one strand shown. In short, it runs like this:
as §1

Experiment [14] has as its target ELF4 (Homo sapiens, UniProt Q99607 1-663). Particulars: protein: recombinant; tags: N-terminal GST; dsDNA, one strand shown. In short, it runs like this: as §1
The target in experiment [15] is T9, ELK4 (Homo sapiens, UniProt P28324-2 1-405).
T9 sequence: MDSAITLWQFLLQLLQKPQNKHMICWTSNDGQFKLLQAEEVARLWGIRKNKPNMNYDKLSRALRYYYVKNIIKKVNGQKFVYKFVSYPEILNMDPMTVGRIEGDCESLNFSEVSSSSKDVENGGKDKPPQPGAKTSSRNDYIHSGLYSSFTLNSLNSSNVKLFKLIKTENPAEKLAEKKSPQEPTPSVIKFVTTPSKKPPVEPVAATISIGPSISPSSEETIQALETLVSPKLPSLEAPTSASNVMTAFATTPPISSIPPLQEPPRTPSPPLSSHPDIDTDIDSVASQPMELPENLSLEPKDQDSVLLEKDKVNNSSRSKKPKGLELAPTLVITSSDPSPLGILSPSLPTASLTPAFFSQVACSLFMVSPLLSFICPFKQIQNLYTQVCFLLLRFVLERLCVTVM
Particulars: protein: recombinant; tags: N-terminal GST; dsDNA, one strand shown. In a few lines:
as §1

Experiment [16] addresses T10, ETV2 (Homo sapiens, UniProt O00321 1-342).
T10 sequence: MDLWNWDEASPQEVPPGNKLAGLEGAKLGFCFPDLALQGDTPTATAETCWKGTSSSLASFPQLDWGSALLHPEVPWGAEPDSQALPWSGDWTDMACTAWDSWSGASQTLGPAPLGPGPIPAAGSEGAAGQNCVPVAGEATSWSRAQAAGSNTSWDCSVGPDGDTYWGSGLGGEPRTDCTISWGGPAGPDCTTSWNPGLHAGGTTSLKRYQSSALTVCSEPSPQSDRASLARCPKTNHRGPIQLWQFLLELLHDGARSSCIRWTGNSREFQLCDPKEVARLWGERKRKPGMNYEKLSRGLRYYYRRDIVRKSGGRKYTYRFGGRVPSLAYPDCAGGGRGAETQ
Particulars: protein: recombinant; tags: N-terminal GST; dsDNA, one strand shown. In short, it runs like this:
as §1

The target in experiment [17] is T11, ELF3 (Homo sapiens, UniProt P78545 1-371).
T11 sequence: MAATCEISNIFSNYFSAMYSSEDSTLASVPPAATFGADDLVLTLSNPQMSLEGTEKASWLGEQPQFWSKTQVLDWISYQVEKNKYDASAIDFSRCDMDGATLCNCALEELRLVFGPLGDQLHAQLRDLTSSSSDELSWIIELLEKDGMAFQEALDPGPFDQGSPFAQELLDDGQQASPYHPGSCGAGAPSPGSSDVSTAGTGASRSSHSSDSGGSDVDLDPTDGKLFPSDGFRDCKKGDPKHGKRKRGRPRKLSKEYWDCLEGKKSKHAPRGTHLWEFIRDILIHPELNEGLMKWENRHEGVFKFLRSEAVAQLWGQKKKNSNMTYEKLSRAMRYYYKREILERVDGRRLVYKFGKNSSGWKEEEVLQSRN
Particulars: protein: recombinant; tags: N-terminal GST; dsDNA, one strand shown. In short, it runs like this: as §1

Experiment [18] concerns the target ETV1 (Homo sapiens, UniProt P50549 1-477). The following applies: protein: recombinant; tags: N-terminal GST; dsDNA, one strand shown. In short, it runs like this:
as §1

Chain of ELF4 (Q99607 whole entry): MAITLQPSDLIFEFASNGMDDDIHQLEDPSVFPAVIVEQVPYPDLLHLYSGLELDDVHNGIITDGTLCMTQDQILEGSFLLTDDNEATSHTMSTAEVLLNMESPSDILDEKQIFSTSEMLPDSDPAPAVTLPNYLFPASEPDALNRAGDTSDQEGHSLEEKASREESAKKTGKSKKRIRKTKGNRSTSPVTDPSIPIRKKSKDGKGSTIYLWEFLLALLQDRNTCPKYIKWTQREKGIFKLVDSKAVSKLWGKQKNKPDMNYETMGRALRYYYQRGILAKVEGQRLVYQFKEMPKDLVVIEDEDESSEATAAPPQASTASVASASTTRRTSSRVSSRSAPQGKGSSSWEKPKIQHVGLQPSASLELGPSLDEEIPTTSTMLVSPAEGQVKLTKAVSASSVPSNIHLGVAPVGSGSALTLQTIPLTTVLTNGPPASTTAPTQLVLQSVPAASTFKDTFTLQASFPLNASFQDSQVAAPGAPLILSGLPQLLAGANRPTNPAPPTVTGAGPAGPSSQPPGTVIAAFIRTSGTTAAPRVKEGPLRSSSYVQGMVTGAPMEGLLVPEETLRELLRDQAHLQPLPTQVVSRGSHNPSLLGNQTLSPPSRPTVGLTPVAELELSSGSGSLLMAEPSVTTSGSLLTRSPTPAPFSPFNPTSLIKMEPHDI
Chain of ETV1 (P50549 whole entry): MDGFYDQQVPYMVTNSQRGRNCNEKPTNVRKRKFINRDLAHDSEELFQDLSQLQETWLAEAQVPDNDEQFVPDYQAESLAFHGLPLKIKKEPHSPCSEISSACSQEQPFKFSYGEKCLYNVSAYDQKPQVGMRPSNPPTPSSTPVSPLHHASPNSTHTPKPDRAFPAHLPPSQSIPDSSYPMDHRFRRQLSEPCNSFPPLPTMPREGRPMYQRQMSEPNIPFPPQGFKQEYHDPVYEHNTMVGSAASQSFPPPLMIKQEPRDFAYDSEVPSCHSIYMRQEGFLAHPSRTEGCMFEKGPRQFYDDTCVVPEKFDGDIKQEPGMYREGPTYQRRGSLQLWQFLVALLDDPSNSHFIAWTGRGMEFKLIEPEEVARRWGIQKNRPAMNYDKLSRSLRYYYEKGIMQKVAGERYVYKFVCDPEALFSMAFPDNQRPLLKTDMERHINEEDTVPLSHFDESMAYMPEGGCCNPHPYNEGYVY
Chain of SPIB (Q01892 whole entry): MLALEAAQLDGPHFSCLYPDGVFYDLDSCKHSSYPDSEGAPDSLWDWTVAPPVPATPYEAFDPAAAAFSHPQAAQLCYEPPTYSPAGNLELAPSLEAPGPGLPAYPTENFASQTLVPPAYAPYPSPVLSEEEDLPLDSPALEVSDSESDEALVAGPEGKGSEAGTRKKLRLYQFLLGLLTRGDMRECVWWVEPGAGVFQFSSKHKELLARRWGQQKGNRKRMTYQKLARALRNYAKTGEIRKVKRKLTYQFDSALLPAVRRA
Chain of HSF1 (Q00613 whole entry): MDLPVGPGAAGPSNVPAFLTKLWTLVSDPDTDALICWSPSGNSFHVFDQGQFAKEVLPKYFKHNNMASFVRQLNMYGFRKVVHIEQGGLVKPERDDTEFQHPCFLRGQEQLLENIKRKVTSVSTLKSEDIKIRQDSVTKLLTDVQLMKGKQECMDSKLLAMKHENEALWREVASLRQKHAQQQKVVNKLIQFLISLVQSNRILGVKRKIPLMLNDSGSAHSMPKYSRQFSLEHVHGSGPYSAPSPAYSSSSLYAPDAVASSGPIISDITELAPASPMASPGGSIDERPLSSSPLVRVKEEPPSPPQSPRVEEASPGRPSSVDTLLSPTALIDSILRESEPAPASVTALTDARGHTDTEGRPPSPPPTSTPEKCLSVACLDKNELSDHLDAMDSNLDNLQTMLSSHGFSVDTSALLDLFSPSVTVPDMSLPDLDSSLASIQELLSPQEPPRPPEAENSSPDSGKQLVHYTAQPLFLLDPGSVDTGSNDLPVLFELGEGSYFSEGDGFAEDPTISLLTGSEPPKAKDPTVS

For ACTGGC, the binding signal is 1.26 fold enrichment (6-mer frequency, TF over GST control) in experiment [1]; 1.12 fold enrichment (6-mer frequency, TF over GST control) in experiment [2]; 1.22 fold enrichment (6-mer frequency, TF over GST control) in experiment [3]; 1.11 fold enrichment (6-mer frequency, TF over GST control) in experiment [4]; 1.18 fold enrichment (6-mer frequency, TF over GST control) in experiment [5]; 1.1 fold enrichment (6-mer frequency, TF over GST control) in experiment [6]. In addition, the binding signal in experiment [7] is 1.22 fold enrichment (6-mer frequency, TF over GST control); in [8], 1.15 fold enrichment (6-mer frequency, TF over GST control); in [9] it was 1.21 fold enrichment (6-mer frequency, TF over GST control); in experiment [10], 1.11 fold enrichment (6-mer frequency, TF over GST control); in experiment [11] it was 1.11 fold enrichment (6-mer frequency, TF over GST control); in [12], 1.07 fold enrichment (6-mer frequency, TF over GST control). The binding signal in [13] is 1.28 fold enrichment (6-mer frequency, TF over GST control); in experiment [14] it was 1.16 fold enrichment (6-mer frequency, TF over GST control); in experiment [15], 1.25 fold enrichment (6-mer frequency, TF over GST control); in [16] it was 1.11 fold enrichment (6-mer frequency, TF over GST control); in [17], 1.1 fold enrichment (6-mer frequency, TF over GST control); in experiment [18], 1.11 fold enrichment (6-mer frequency, TF over GST control).

The record behind these values is article PMC7862700, “An all-to-all approach to the identification of sequence-specific readers for epigenetic DNA modifications on cytosine”.
